Bioassay records (PubChem)
PKA-R1A act = activators of PKA-R1A complex. P00514+P68181. PKA-R1A dissociation, Cy5-IP20 fluorescence polarization; scaled: DMSO 0%, 113 µM cGMP 100%. activation, % at 11.4 µM. actives 0.083% (n = 340,000). AID 504707;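 active = percent activation above the mean of all tested compounds plus 3 SD, cut at about 19% in these data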;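 note: higher means more PKAc released from R1A so a rise in polarization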
PKA-R2B activ = PKA-R2B complex activation. P22694+P31323. PKA-R2B holoenzyme dissociation, Cy5-IP20 fluorescence polarization; R2B truncated from residue 108, S112A mutant; 0% DMSO only, 100% 113 µM cGMP. activation, % at 11.4 µM. actives 0.079% (n = 340,000);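 active = activation above a cutoff set at the mean over all compounds plus 3 SD, cut at about 18% in these data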;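 note: higher means more holoenzyme dissociation and a rise in polarization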
CHT inh = inhibits the human high affinity choline transporter; CHT-expressing cells, membrane potential dye, choline response; stronger effect = lower value; AID 488975; actives 0.86% (n = 310,000); B-score at 10 µM; Q9GZV3;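 active = B-score over 3 SD under the library average, and starting fluorescence ratio not unusually high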;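 note: choline stimulus applied at its EC90 after an EC20 pre-addition; B-score computed on integrated fluorescence ratio after choline addition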
Target sequence (Q9GZV3 whole entry, looked up): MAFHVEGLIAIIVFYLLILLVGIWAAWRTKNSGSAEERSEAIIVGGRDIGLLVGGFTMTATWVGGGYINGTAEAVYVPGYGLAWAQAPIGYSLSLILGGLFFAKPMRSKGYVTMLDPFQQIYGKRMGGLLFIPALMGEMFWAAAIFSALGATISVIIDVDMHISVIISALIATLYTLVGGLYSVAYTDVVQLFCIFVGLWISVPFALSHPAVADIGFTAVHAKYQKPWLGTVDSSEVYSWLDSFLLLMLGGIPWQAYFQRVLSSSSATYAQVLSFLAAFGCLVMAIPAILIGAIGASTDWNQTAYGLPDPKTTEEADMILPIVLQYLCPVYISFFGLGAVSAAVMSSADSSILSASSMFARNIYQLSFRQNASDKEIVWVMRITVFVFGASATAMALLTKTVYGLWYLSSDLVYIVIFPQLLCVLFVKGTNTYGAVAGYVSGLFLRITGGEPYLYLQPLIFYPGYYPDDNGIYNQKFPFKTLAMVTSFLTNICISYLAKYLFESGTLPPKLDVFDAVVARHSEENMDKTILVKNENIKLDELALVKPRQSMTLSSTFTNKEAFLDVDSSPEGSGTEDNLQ
ANO1 block = inhibitors of mouse TMEM16A calcium-activated chloride channel. HEK293 TMEM16A/YFP iodide influx fluorescence, ionomycin. AID 588511. actives 1.2% (n = 310,000). normalized B-score (activity score, 25-100; higher = stronger inhibition) at 10 µM;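 active = ratio plate-corrected score three or more library SD toward inhibition, starting fluorescence score within five deviations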;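 note: score derived from kinetic fluorescence span divided by baseline fluorescence per well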
CHT allo act = allosteric activators of human choline transporter CHT; Q9GZV3; CHT-expressing cells, membrane potential dye, choline EC20; stronger effect = higher value; LV-AA mutant CHT in HEK293 cells; B-score at 10 µM; actives 0.49% (n = 310,000);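 active = initial fluorescence not abnormally high and integrated response B-score, plate-corrected, over 3 SD above library mean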
ANO1 activ = activates or potentiates the mouse TMEM16A chloride channel | Q8BHY3 | HEK293 TMEM16A/YFP-H148Q/I152L, iodide quench fluorescence; stronger effect = lower value | B-score at 10 µM | actives 0.3% (n = 340,000) | AID 623877;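 active = fluorescence-ratio B-score plate-corrected deviation score at least 3 library SD below zero, with starting fluorescence score within 5 deviations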;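 note: channel opened by trigger with iodide after compound preincubation; score built on the fluorescence ratio of max minus min over baseline; more negative score means more quench and so TMEM16A activation or potentiation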
R1A FP artifact = FP assay interference, PKA-R1A counter-screen; shares compounds with PKA-R1A act; Cy5-IP20 peptide alone, fluorescence polarization artifact counterscreen; activation, % at 11.4 µM; actives 7% (n = 280); AID 504799;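 active = mean activation over triplicate runs exceeds the adjusted cutoff derived for the parent primary screen, cut at about 19% in these data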;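 note: no PKA protein present so any polarization rise reflects compound interference; 0% = tracer peptide mix alone and 100% = mix with added PKA catalytic subunit; higher means stronger polarization artifact and likely false positive in parent screen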
PKA-R1A act conf = PKA-R1A complex activation, confirmation. actives 9% (n = 280). Cy5-IP20 fluorescence polarization, PKA-R1A holoenzyme dissociation. shares compounds with PKA-R1A act. AID 504800. activation, % at 11.4 µM;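 active = mean activation over replicate wells exceeds the adjusted hit threshold taken from the earlier primary screen, cut at about 20% in these data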;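 note: 0% = holoenzyme mix with DMSO only and 100% = cGMP-activated control wells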
The depositor's hits bear a star; i = inactive; x = not tested or not shown. Shown are actives, neighbours in structure and some others; about 2.5% of the full set was active somewhere.

SMILES	PKA-R1A act	PKA-R2B activ	CHT inh	ANO1 block	CHT allo act	ANO1 activ	R1A FP artifact	PKA-R1A act conf
Cc1ccc(C(C(=O)NC2CCCC2)N(C(=O)c2csnn2)c2ccccc2)o1 (configuration not stated)	20*	-7	i	i	i	i	5	5
Cc1ccc(-c2csc(Nc3ccc(C(=O)O)cc3)[n+]2Cc2ccccc2)cc1	-4	-4	i	i	i	i	x	x
CNC(=O)COc1ncnc2scc(-c3ccc(F)cc3)c12	19*	1	i	i	i	i	3	5
CCN(CC(=O)Nc1ccccc1OC)C(=O)CSCc1ccc(C)cc1	22*	0	x	x	x	i	-4	-1
CCOC(=O)c1nnn(-c2ccccc2C#N)c1C	20*	1	i	i	i	i	-1	-1
C[C@@]12CCC3[C@@](CCC4[C@@]3(C)CCC[C@@]4(C)C(=O)N3CCCCC3)(CC1=O)C2 (some centres not stated)	6	2	x	x	x	i	x	x
CC1CC(C)CN(CCCNC(=O)c2cn(C)c3ccc(S(=O)(=O)N4CCCC4)cc3c2=O)C1 (configuration not stated)	-11	1	i	i	i	i	x	x
COc1cccc(OC)c1C(=O)NC(=S)NCc1cccnc1	-5	-12	i	i	i	i	x	x
O=C(COC(=O)C1CC(=O)N(Cc2ccco2)C1)Nc1ccc(F)cc1F (configuration not stated)	20*	-8	x	x	x	i	-4	-1
Cc1ccc(/C=C2\CCC3=C2OC(N)=C(C#N)C3c2ccc(C)cc2)cc1 (configuration not stated)	10	4	i	i	i	i	x	x
O=[N+]([O-])c1ccc2nc(-c3ccc(Cl)cc3)n(OCc3ccccc3)c2c1	4	8	i	i	i	i	x	x
CCC(C)(C)n1nnnc1C(c1cc2cccc(C)c2[nH]c1=O)N1CCN(C(=O)c2ccco2)CC1 (configuration not stated)	19*	2	i	i	i	i	4	2
Cn1c(Cc2ccccc2)nnc1SCC(=O)NC1CCCCC1	-12	-2	i	i	i	i	x	x
CC(C)c1ccc(S(=O)(=O)c2n[nH]n3c2nc(=O)c2ccccc23)cc1	-7	2	i	i	i	i	x	x
COCCCN1C(=O)c2ccc(C(=O)N3CCN(c4ccccc4OC)CC3)cc2C1=O	-7	-2	i	i	i	i	x	x
COc1cccc2cc(-c3nnc(SCC(=O)Nc4cc(C(F)(F)F)ccc4Cl)n3N)oc12	20*	8	i	i	i	i	-2	0
COc1ccc(CC(=O)OCC(=O)c2ccc(F)cc2)cc1	-10	-6	x	x	x	i	x	x
O=S(=O)(c1ccccc1)N1CCN(c2nc(-c3cccnc3)nc3ccccc23)CC1	-3	-2	x	x	x	i	x	x
O=Cc1c(N2CCN(CCO)CC2)nc2ccccn2c1=O	-7	-7	i	i	i	i	x	x
CC(=O)NCCCc1nc2ccccc2n1Cc1c(F)cccc1Cl	-8	-3	i	i	i	i	x	x
O=C(NCc1ccc2c(c1)OCO2)c1ccc2c(c1)S(=O)(=O)c1ccccc1C2=O	22*	-7	i	i	i	i	-2	-2
COc1cc(OC)c2ccc(=O)oc2c1C(CC(=O)N1CCOCC1)c1ccc2c(c1)OCO2 (configuration not stated)	-9	-11	i	i	i	i	x	x
CC(=O)Nc1ccc(S(=O)(=O)N2CCc3cc4c(cc3C2C)OCCCO4)cc1 (configuration not stated)	21*	13	i	i	i	i	2	0
COc1ccccc1NC(=S)NCCc1ccc(S(N)(=O)=O)cc1	8	-2	i	i	i	i	x	x
O=C(/C=C/c1ccccc1)Nc1cccc(C(=O)NC2CC2)c1	19*	1	x	x	x	x	3	5
SMILES	PKA-R1A act	PKA-R2B activ	CHT inh	ANO1 block	CHT allo act	ANO1 activ	R1A FP artifact	PKA-R1A act conf
COc1cccc(NC(=O)CN(C)C(=O)CCNS(=O)(=O)c2ccc(C)cc2)c1	19*	11	x	x	x	i	3	2
C=CCNC(=O)C1CC1(c1cccc(C)c1)c1cccc(C)c1 (configuration not stated)	x	x	i	i	i	i	x	x
CCN(CC)S(=O)(=O)c1ccc(NN=c2c(=O)c3ccccc3c2=O)cc1	-13	-12	i	i	i	i	x	x
Cc1c(Br)cc(C(=O)NC2CCCCC2)c(C)c1C	23*	7	i	i	i	i	7	3
O=c1c(Cl)c(NCc2ccccc2Cl)cnn1C12CC3CC(CC(C3)C1)C2	19*	15	i	i	i	i	0	-1
CN(C)c1ccc(C(=O)NCCCSc2ccccc2)cc1	20*	7	i	i	i	i	-4	1
COc1ccc2c(c1OC)C(=O)OC2Nc1ncccc1C (configuration not stated)	19*	8	i	i	i	i	5	1
CCCCS(=O)(=O)N1CCCC(C(=O)Nc2ccc3c(c2)CCC3)C1 (configuration not stated)	19*	1	i	i	i	i	0	1
COc1ccc(N(CC(=O)NCCSc2ccccn2)S(=O)(=O)c2ccccc2)cc1OC	21*	5	i	i	i	i	1	1
CCOc1ccccc1Nc1nc(N)nc(CSc2nncn2C)n1	21*	11	i	i	i	i	0	3
CC(=O)Nc1nc(=S)ss1	-12	-10	i	i	i	i	x	x
O=S(=O)(NC1CCN(S(=O)(=O)c2ccc3c(c2)OCCO3)C1)c1c(F)cccc1F (configuration not stated)	0	1	x	x	x	i	x	x
O=C(NCc1ccco1)C1CC2CCC1C2 (configuration not stated)	20*	2	i	i	i	i	0	-1
O=C1/C(=C/c2cccnc2)SC(=S)N1CC1CCCO1 (configuration not stated)	25*	-5	i	i	i	i	0	0
COC(=O)C1=CN(c2cccc(Cl)c2)C=C(C(=O)OC)C1c1cccc(OC)c1	19*	0	i	i	i	i	-1	-7
